Where “and” joins values, the source holds several entries; their conditions need not be identical. Equal values may be shown once. Inconclusive results are not listed. The source holds several records for some structures; these can differ, active in one and inactive in another. Calls of active or inactive are those of the source. Unless noted, calls come from the whole dose curve; as a rule, active = well fitted curve in the direction sought with a large enough effect in the repeat runs; inconclusive = weak or mixed curves; inactive = no such curve, though single readings can be large; an effect the other way counts as inactive or inconclusive.
What was measured:
[1] = qHTS assay to identify small molecule agonists of the RXR signaling pathway - cell viability counter screen (AID 1159529); note: nearly all actives have a fitted effect of over 50% in size; note: potency is the fitted concentration of half-maximal effect
How it was run: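 Counter screen: CellTiter-Glo luminescence. Cells: RXR-alpha-UAS-bla HEK 293T. Medium: 2% charcoal-stripped FBS. Treatment: 16 h, 37 C. Reagent incubation: 30 min, RT.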

[2] = qHTS assay to identify small molecule antagonists of the estrogen related receptor (ERR) signaling pathway from Tox21 library - cell viability counter screen (AID 1224834); note: nearly all actives have a fitted effect of over 30% in size; note: potency is the fitted concentration of half-maximal effect
How it was run: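 ERR reporter cells, 2,000 per well, rested 6 h, then exposed to compound in DMSO for 17.5 hours at 37 C. Viability read as fluorescence after 30 min with CellTiter-Fluor.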

[3] = biological target: Luciferin 4-monooxygenase (Photinus pyralis) (UniProt P08659); assay: qHTS assay to identify small molecule inhibitors of firefly luciferase (AID 1224835); note: nearly all actives have a fitted effect of over 25% in size; note: potency is the fitted concentration of half-maximal effect
How it was run: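 Quantitative HTS format; KM concentrations of both substrates. Purified P. pyralis FLuc activity quantified from luminescence images.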

[4] = qHTS assay to identify small molecule agonists of the constitutive androstane receptor (CAR) signaling pathway - cell viability counter screen (AID 1224836); note: nearly all actives have a fitted effect of over 45% in size; note: potency is the fitted concentration of half-maximal effect
How it was run: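 Double-stable HepG2 hepatoma cells (hCAR plus CYP2B6-2.2kb) are treated for 23 h at 37 C with test compounds in 15-point concentration series. PK11195 at 0.75 uM final is co-added. Cell viability is quantified by CellTiter-Fluor.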

[5] = qHTS assay to identify small molecule antagonists of the constitutive androstane receptor (CAR) signaling pathway - cell viability counter screen (AID 1224837); note: nearly all actives have a fitted effect of over 45% in size; note: potency is the fitted concentration of half-maximal effect
How it was run: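 HepG2 cells stably carrying hCAR and CYP2B6-2.2kb reporter, stimulated with 50 nM CITCO and compounds at 15 concentrations for 23 h at 37 C. Viability measured by CellTiter-Fluor fluorescence.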

[6] = biological target: Nuclear receptor subfamily 1 group I member 3 (Homo sapiens) (UniProt Q14994); assay: qHTS assay to identify small molecule antagonists of the constitutive androstane receptor (CAR) signaling pathway (AID 1224838); note: nearly all actives have a fitted effect of over 40% in size; note: potency is the fitted concentration of half-maximal effect
How it was run: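 HepG2 cells stably carrying hCAR and a CYP2B6-2.2kb luciferase reporter, seeded 4 hrs before compound (15 concentrations). Stimulated with 50 nM CITCO for 24 hr at 37 C. ONE-Glo luminescence read after 30 min at room temperature.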

[7] = qHTS assay to identify small molecule antagonists of the estrogen related receptor signaling pathway with the pleiotropic PPARgamma coactivator (PGC) from Tox21 10K library - cell viability counter screen (AID 1224840; active = well fitted cell-killing curve with a large enough effect in the repeat runs, not every such curve was filed as active; note: nearly all actives have a fitted effect of over 40% in size; note: potency is the fitted concentration of half-maximal effect)
How it was run: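 PGC/ERR cells (2,000/well) plated 6 h, then compound-treated for 17.5 h at 37 C. Viability measured by CellTiter-Fluor fluorescence after 30 min at 37 C, multiplexed with the pathway assay.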

[8] = qHTS assay to identify small molecule antagonists of the estrogen related receptor signaling pathway with the pleiotropic PPARgamma coactivator (PGC) from Tox21 10K library (AID 1224841; call rule not given here; note: actives are mostly falling curves and most rising ones were filed inactive; nearly all actives have a fitted effect of over 50% in size; note: potency is the fitted concentration of half-maximal effect)
How it was run: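 PGC/ERR cell line, 2,000 cells/well, pre-incubated 6 hours at 37 C, then exposed to compounds for 18 hours at 37 C; luciferase read with One-Glo luminescence after 30 min at room temperature.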

[9] = qHTS assay to identify small molecule agonists of the estrogen related receptor signaling pathway with the pleiotropic PPARgamma coactivator (PGC) from Tox21 10K library (AID 1224842); note: nearly all actives have a fitted effect of over 15% in size; note: potency is the fitted concentration of half-maximal effect
How it was run: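 PGC/ERR reporter cells (NTP line) were seeded 2,000 per well, rested 6 h at 37 C/5% CO2, then pin-dosed with compounds in DMSO for 18 h at 37 C; luciferase read by One-Glo luminescence after 30 min at room temperature.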

[10] = biological target: Thyrotropin receptor (Homo sapiens) (UniProt P16473); assay: qHTS assay to identify small molecule agonists of the thyroid stimulating hormone receptor (TSHR) signaling pathway (AID 1224843; calls by dose curve; note: nearly all actives have a fitted effect of over 45% in size; note: potency is the fitted concentration of half-maximal effect)
How it was run: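 TSHR-expressing HEK293 cells (800 per well) were exposed to compounds for 30 min at room temperature. cAMP was then detected by HTRF competition with cAMP-d2 and anti-cAMP cryptate, read after 1 h at room temperature. Fifteen concentrations, triplicate.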

[11] = qHTS assay to identify small molecule antagonists of the retinoic acid receptor (RAR) signaling pathway (AID 1159552; note: nearly all actives have a fitted effect of over 50% in size; note: potency is the fitted concentration of half-maximal effect)
How it was run: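 Antagonism of retinol-induced RARE reporter activity was measured in C3RL4 cells. Exposure to compounds and 1 uM final retinol lasted 6 hr at 37 C, with luminescence as endpoint.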

[12] = qHTS assay to identify small molecule agonists of the retinoic acid receptor (RAR) signaling pathway (AID 1159553); note: potency is the fitted concentration of half-maximal effect
How it was run: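 C3RL4 RARE-luciferase cells were seeded at 1,000/well and grown overnight at 37 C, then exposed to compounds for 6 hr at 37 C, 5% CO2. Luciferase reagent was added and luminescence was read after 30 min at room temperature.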

[13] = biological target: Nuclear receptor subfamily 1 group I member 3 (Homo sapiens) (UniProt Q14994); assay: qHTS assay to identify small molecule agonists of the constitutive androstane receptor (CAR) signaling pathway (AID 1224839); note: nearly all actives have a fitted effect of over 15% in size; note: potency is the fitted concentration of half-maximal effect
How it was run: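 Readout: firefly luciferase luminescence via ONE-Glo. System: HepG2 double-stable for hCAR and CYP2B6-2.2kb. Conditions: 15-point compound titration, PK11195 at 0.75 uM final, 24 h incubation.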

[14] = qHTS assay to identify small molecule antagonists of the estrogen related receptor (ERR) signaling pathway - cell viability counter screen (AID 1224818); note: series mostly up to about 46 µM
How it was run: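 ERR cells, 2,000 per well, compound added after 6 h and incubated 17.5 h at 37 C. Viability read by CellTiter-Fluor fluorescence after a further 30 min at 37 C.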

[15] = qHTS assay to identify small molecule antagonists of the estrogen related receptor (ERR) signaling pathway (AID 1224819;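 note: luminescence from an ERR-driven luciferase reporter measured with One-Glo reagent; series mostly up to about 46 µM; nearly all actives have a fitted effect of over 50% in size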)
How it was run: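 ERR reporter cell line (NTP) plated at 2,000 cells/well, settled 6 h at 37C/5% CO2, then exposed to LOPAC compounds for 18 h at 37C. One-Glo luciferase luminescence read after 30 min at room temperature.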

[16] = qHTS assay to identify small molecule agonists of the estrogen related receptor (ERR) signaling pathway (AID 1224820)
How it was run: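 Quantitative HTS of the LOPAC library used NTP ERR reporter cells treated 18 h at 37 C. Signal is luminescence after One-Glo addition and a 30 min room-temperature incubation.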

[17] = tested on: estrogen-related receptor alpha (ERRalpha) with PGC-1alpha coactivator, human; assay: qHTS assay to identify small molecule antagonists of the estrogen related receptor signaling pathway with the pleiotropic PPARgamma coactivator (PGC) (AID 1224821; calls by dose curve)
How it was run: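 Quantitative HTS for antagonism: PGC/ERR cells received compounds after 6 h attachment and were incubated 18 h at 37 C, with luminescence (One-Glo) as the endpoint.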

[18] = qHTS assay to identify small molecule agonists of the estrogen related receptor signaling pathway with the pleiotropic PPARgamma coactivator (PGC) (AID 1224823)
How it was run: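 Cell-based luciferase assay in the NTP-supplied PGC/ERR line, 2,000 cells/well; 18 h compound exposure at 37 C, luminescence after One-Glo.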

[19] = qHTS assay to identify small molecule antagonists of the retinoid acid receptor (RAR) signaling pathway - cell viability counter screen (AID 1159551); note: nearly all actives have a fitted effect of over 35% in size; note: potency is the fitted concentration of half-maximal effect
How it was run: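 C3RL4 RARE-luciferase cells, 1,000/well, incubated overnight, then dosed with compound plus 1 uM retinol (final). After 6 hr at 37 C, viability read by CellTiter-Glo ATP luminescence following 30 min at room temperature.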

[20] = qHTS assay to identify small molecule antagonists of the estrogen related receptor signaling pathway with the pleiotropic PPARgamma coactivator (PGC) cell viability counter screen (AID 1224822; note: series mostly up to about 46 µM)
How it was run: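 PGC/ERR cells rested 6 h, then compound-treated 17.5 h at 37 C. CellTiter-Fluor added for 30 min at 37 C, viability measured by fluorescence intensity.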

Measured: Potency

Luciferin 4-monooxygenase (Photinus pyralis), sequence (P08659 whole entry, looked up): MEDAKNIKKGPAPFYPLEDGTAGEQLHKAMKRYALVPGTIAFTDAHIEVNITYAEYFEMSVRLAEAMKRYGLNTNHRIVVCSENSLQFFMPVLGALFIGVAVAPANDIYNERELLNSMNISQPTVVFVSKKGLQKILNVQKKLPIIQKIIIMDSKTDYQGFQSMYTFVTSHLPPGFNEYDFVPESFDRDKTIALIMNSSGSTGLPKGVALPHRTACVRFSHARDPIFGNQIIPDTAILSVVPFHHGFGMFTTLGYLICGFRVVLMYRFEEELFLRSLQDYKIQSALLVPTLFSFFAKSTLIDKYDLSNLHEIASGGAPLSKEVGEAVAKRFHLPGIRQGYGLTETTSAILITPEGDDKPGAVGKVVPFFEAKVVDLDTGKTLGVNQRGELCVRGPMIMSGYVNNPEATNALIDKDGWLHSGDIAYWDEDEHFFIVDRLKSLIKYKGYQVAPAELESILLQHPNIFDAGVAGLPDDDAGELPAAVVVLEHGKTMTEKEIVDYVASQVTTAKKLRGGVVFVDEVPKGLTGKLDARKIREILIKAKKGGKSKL
Thyrotropin receptor (Homo sapiens), sequence (P16473 whole entry, looked up): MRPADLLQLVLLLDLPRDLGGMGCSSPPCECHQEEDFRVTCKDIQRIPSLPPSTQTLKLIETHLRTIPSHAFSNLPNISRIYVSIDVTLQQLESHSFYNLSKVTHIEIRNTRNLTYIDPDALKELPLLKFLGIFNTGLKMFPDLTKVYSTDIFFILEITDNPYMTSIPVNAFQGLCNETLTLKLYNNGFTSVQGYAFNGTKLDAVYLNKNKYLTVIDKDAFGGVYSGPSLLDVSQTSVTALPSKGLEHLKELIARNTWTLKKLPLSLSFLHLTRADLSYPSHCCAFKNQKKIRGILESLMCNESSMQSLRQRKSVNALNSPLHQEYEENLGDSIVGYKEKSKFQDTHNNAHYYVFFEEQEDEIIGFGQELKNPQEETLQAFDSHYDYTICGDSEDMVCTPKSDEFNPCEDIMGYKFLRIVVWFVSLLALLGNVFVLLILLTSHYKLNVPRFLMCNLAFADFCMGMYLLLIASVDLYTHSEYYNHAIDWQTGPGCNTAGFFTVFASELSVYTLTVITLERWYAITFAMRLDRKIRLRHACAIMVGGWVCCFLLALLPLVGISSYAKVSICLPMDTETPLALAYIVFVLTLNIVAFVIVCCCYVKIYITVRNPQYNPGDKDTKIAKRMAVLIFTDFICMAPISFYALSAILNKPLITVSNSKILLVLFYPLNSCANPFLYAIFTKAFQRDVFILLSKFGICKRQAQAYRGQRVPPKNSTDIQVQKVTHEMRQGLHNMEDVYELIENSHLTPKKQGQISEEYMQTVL
Nuclear receptor subfamily 1 group I member 3 (Homo sapiens), sequence (Q14994 whole entry, looked up): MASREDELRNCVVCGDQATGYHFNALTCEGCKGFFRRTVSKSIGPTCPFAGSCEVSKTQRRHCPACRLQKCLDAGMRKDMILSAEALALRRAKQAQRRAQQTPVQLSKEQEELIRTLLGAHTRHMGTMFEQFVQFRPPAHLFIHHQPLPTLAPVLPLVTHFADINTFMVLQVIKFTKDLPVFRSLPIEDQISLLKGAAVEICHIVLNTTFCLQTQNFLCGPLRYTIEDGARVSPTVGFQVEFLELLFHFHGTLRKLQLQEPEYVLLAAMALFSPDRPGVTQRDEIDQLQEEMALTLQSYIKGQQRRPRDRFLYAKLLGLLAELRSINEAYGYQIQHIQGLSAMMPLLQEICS

CC1(C)CN=C(NN=C(/C=C/c2ccc(C(F)(F)F)cc2)/C=C/c2ccc(C(F)(F)F)cc2)NC1
active: [1] 13.8 µM | [2] 21.7 µM | [4] 24.3 µM | [5] 21.7 µM | [6] 19.3 µM | [7] 17.2 µM | [8] 27.3 µM
inactive: [3] | [9] | [10]

Cc1cc(SCc2sc(-c3ccc(C(F)(F)F)c(F)c3)nc2C)ccc1OCC(=O)O
inactive: [11] | [12] | [4] | [5] | [6] | [7] | [8] | [9]
active: [1] 19.5 µM

N#Cc1ccccc1Cl
inactive: [1] | [11] | [2] | [3] | [5] | [7] | [9] | [10]

C=COCCCl
inactive: [1] | [2] | [4] | [5] | [6] | [13] | [7] | [8] | [9] | [10]

O=C(CCCN1CCC2(CC1)C(=O)NCN2c1ccccc1)c1ccc(F)cc1
active: [4] 5.96 µM | [5] 3.35 µM | [6] 7.5 µM
not listed: [11] | [13] | [19] | [20]
inactive: all other assays above

Oc1cccc(-c2ccccc2)c1
active: [3] 35.6 µM | [13] 54.5 µM
inactive: [1] | [11] | [2] | [4] | [5] | [6] | [7] | [8] | [9] | [10]

CCc1nn(C)c(C(=O)NCc2ccc(C(C)(C)C)cc2)c1Cl
inactive: [3] | [5] | [6] | [13] | [9]
active: [1] 43.6 µM | [2] 30.6 µM | [8] 0.0611 µM

Nc1ccc([N+](=O)[O-])cc1Cl
inactive: [1] | [11] | [5] | [6] | [7] | [10]

O=C(CCl)Nc1ccccc1
active: [2] 30.6 µM | [4] 48.6 µM | [5] 48.6 µM | [6] 54.5 µM | [7] 24.3 µM | [8] 8.63 µM
inactive: [1] | [3] | [13] | [9] | [10]

CN(C)c1ccc(N=Nc2ccccc2)cc1
active: [12] 0.097 µM | [2] 43.3 µM | [3] 0.252 µM
inactive: [19] | [11] | [10]

CCOC(=O)OC1=C(c2cc(C)ccc2C)C(=O)NC12CCC(OC)CC2 (stereo not given)
active: [11] 43.2 µM
inactive: [19] | [12] | [3] | [4] | [5] | [6] | [7]

Nc1ccc(Cl)cc1C(=O)c1ccccc1
active: [9] 54.5 µM
inactive: [1] | [4] | [7] | [10]

O=c1oc2ccccc2c(O)c1Cc1c(O)c2ccccc2oc1=O
inactive: [19] | [11] | [12] | [2] | [4] | [5] | [6] | [7] | [9]

C[C@@H]1O[C@@H](O[C@H]2C[C@@H](O)[C@]3(CO)[C@H]4[C@H](O)C[C@]5(C)[C@@H](C6=CC(=O)OC6)CC[C@]5(O)[C@@H]4CC[C@]3(O)C2)[C@H](O)[C@H](O)[C@H]1O
inactive: [19] | [11] | [12] | [14]
active: [2] 91.9 nM and 84.1 nM | [6] 146 nM and 168 nM

ClC1=C(Cl)[C@]2(Cl)[C@@H]3[C@@H]4C[C@@H]([C@H]5O[C@@H]45)[C@@H]3[C@@]1(Cl)C2(Cl)Cl
active: [19] 61.1 µM | [11] 27.3 µM | [2] 54.5 µM | [7] 61.1 µM | [8] 61.1 µM | [10] 1.93 µM
inactive: [14] | [16] | [20] | [18] | [3] | [4] | [5] | [9]

CCCCCCCCCCCCCCCC[N+](C)(C)C
active: [1] 10.6 µM and 24.5 µM and 12 µM | [4] 54.5 µM | [5] 54.5 µM
inactive: [3] | [6] | [13]
inactive and 61.1 µM (active): [7]

Clc1ccc(C(c2ccccc2Cl)C(Cl)(Cl)Cl)cc1 (stereo not given)
inactive: [4] | [5] | [6] | [7] | [9]
active: [1] 49.3 µM and 25.6 µM | [8] 61.5 µM

COP(=S)(OC)Oc1cc(Cl)c(Br)cc1Cl
inactive: [19] | [11] | [12] | [2] | [4] | [5] | [6] | [7] | [10]
active: [13] 54.5 µM

CC(C)(C)C(O)C(Oc1ccc(-c2ccccc2)cc1)n1cncn1 (stereo not given)
active: [1] 54.9 µM | [8] 54.5 µM
inactive: [3] | [6] | [7] | [9]

CN(C)C1CSSSC1
inactive: [19] | [11] | [12] | [4] | [5] | [6] | [7] | [9]

CC(=O)C(Cl)(Cl)Cl
inactive: [19] | [12] | [9] | [10]
active: [11] 29.6 µM | [5] 20.9 µM | [6] 23.5 µM | [7] 23.5 µM | [8] 8.34 µM
